# Shown are actives, neighbours in structure and some others; about 11% of the full set was active somewhere.
# HP1b chromo inh – HTS for Inhibitors of HP1-beta Chromodomain Interactions with Methylated Histone Tails | actives 0.56% (n = 390,000) | AlphaScreen HP1-beta / biotin-H3K9me3 peptide binding | Potency, µM (titrated, usually from 114 µM), inactives show at the top dose activity change, negative = inhibition, most hits filed as inhibitors | AID 540317, 2011 | Chromobox protein homolog 1 (Homo sapiens), P83916; note: potency is the fitted concentration of half-maximal effect; nearly all actives have a fitted effect of over 70% in size
#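 Compound inhibition of the preformed complex between 50 nM HP1-beta and 50 nM biotinylated H3K9me3 peptide was read by AlphaScreen. Buffer was PBS pH 7.4 with 0.01% Tween-20. Incubations ran 30 min at room temperature, with 10 ug/mL donor/acceptor beads.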
# L3MBTL1 block – qHTS Assay for the Inhibitors of L3MBTL1 | AID 485360, 2010 | actives 0.66% (n = 230,000) | AlphaScreen L3MBTL1–H3K9me1 peptide binding | Potency, µM (top dose mostly 57.1 µM), inactives show at the top dose activity, negative = inhibition, hits mostly inhibitors; note: potency is the fitted concentration of half-maximal effect; % is set by controls: 0 for no effect and ±100 for the full control effect; nearly all actives have a fitted effect of over 60% in size
#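 AlphaScreen proximity signal between nickel-chelate acceptor and streptavidin donor beads (final 10 ug/mL) reports binding of 50 nM L3MBTL1 to 75 nM biotin-H3 K9me1 peptide; complex incubated with compounds 30 min at room temperature; cefsulodin titration as control.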
# BAZ2B inh – qHTS Assay for Inhibitors of BAZ2B | AlphaScreen BAZ2B-H3K14Ac peptide displacement | Potency, µM (doses to about 114 µM), inactives show top-dose activity change, negative = inhibition, most hits filed as inhibitors | actives 4.4% (n = 360,000) | AID 504333, 2011; note: potency is the fitted concentration of half-maximal effect; % is set by controls: 0 for no effect and ±100 for the full control effect; nearly all actives have a fitted effect of over 60% in size
#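 Multi-concentration screen (max 110 uM) measuring displacement of acetylated histone H3 peptide from BAZ2B by AlphaScreen, using 50 nM protein, 50 nM peptide and 10 ug/mL streptavidin donor plus Ni-chelate acceptor beads.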
# PI5P4Ka inh – qHTS for Inhibitors of phosphatidylinositol 5-phosphate 4-kinase (PI5P4K); Phosphatidylinositol 5-phosphate 4-kinase type-2 alpha (Homo sapiens), P48426; max response, %; PI5P4Kalpha enzyme, ADP-Glo luminescence, 60 min; active compounds read low; actives 1.2% (n = 330,000); active = max response of -50% or lower; inconclusive = between -30% and -50%; inactive = -30% or higher; note: value at the top dose of about 77 µM; % is set by controls: 0 for no effect and ±100 for the full control effect
#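 Compounds were pin-transferred onto PI5P4Kalpha and substrate in HEPES pH 7.4 buffer with EGTA, CHAPS and 5% DMSO. ATP (5 microM final) started the reaction, which ran 60 minutes at room temperature before ADP-Glo detection.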
# JMJD2A Tudor inh – qHTS Assay for Inhibitors of JMJD2A-Tudor Domain; Lysine-specific demethylase 4A (Homo sapiens), O75164; AlphaScreen JMJD2A-Tudor / H3K4me3 peptide binding; Potency, µM (titrated, usually from 114 µM), without a hit: top-dose activity change, negative = inhibition, hits mostly inhibitors; actives 4.4% (n = 390,000); note: potency is the fitted concentration of half-maximal effect; % is set by controls: 0 for no effect and ±100 for the full control effect; nearly all actives have a fitted effect of over 50% in size
# G9a block – qHTS Assay for Inhibitors of Histone Lysine Methyltransferase G9a; Histone-lysine N-methyltransferase EHMT2 (Homo sapiens), Q96KQ7; G9a H3K9 monomethylation, AlphaScreen, 2 h; Potency, µM (doses to about 102 µM), inactives show at the highest dose activity, negative = inhibition, actives largely listed as inhibitors; actives 8.8% (n = 350,000); note: potency is the fitted concentration of half-maximal effect; % is set by controls: 0 for no effect and ±100 for the full control effect; nearly all actives have a fitted effect of over 75% in size
#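 Signal arises when biotinylated H3K9 peptide, once monomethylated, bridges streptavidin donor and antibody-captured acceptor beads. Enzyme at 20 nM was preincubated 15 min with test compounds; peptide 500 nM and SAM 20 uM then reacted for 2 h.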
# * = called active by the depositor; u = inconclusive; x = no result given; [ ] = dose if it differs, or a comment. Unless noted, calls come from the whole dose curve; as a rule, active = well fitted inhibition curve with a large enough effect; inconclusive = small, poorly fitted or top-dose-only effect; inactive = no such curve, though single readings can be large or run the other way.
SMILES,HP1b chromo inh,L3MBTL1 block,BAZ2B inh,PI5P4Ka inh,JMJD2A Tudor inh,G9a block
CC(C)(C)c1ccc(C2NC(=O)c3n[nH]c(-c4cccs4)c32)cc1 (stereo not given),38%,x,x,x,-10%,7%[59 µM]
CCOc1ccc(C(=O)Nc2cccc(-c3nc4cc(Cl)cc(Cl)c4o3)c2)cc1,25%,x,2%,x,-10%,11%[59 µM]
CCCCN(Cc1ccc(C(=O)N[C@H](C(=O)O)C(C)C)cc1)C(=O)C(c1ccccc1)c1ccccc1,-21%,x,x,-9,89µM*,x
CC(/C=C1\SC(=O)N(CCCC(=O)O)C1=O)=C\c1ccccc1,21%,-4%,-28%,-9,-14%,-13%[59 µM]
Cc1ccc2c(Cl)cc(Cl)c(OCC(=O)Nc3cc(S(=O)(=O)N(C)C)ccc3C)c2n1,52%,-5%,2%,0,-22%,71µM*
Cc1ccc(NC(=O)CN2C(=O)N/C(=C/c3ccc4c(c3)OCCO4)C2=O)cc1,3%,x,1%,-2,-8%,20%
CCOc1ccc(NC(=O)CCc2c(C)nc3nc(-c4cc(OC)cc(OC)c4)nn3c2C)cc1,36%,x,-17%,x,-18%,-2%[59 µM]
O=C(NCCc1c[nH]c2ccccc12)c1ccc([N+](=O)[O-])cc1,-1%,-11%,-15%,1,-18%,19%[59 µM]
C=CCn1c(SCC(=O)c2ccc(Cl)cc2)nnc1-c1ccc2c(c1)OCO2,22%,-8%,u,-10,0%,u
COc1cc(OC)cc(C(=O)Nc2nnc(NC(=S)Nc3ccccc3)s2)c1,-11%,1%,-33%,-55*,-16%,15%[59 µM]
CCOc1ccc(-c2noc(CSc3nnc(Cc4ccccc4)n3-c3cccc(C)c3)n2)cc1,16%,x,-14%,x,u,-10%[59 µM]
CCC(C(=O)Nc1ccccc1C(=O)OC)n1nc(C)c2c(C)n(-c3ccc(C)cc3)nc2c1=O (stereo not given),-4%,x,-24%,x,-27%,-34%[59 µM]
CCc1cc(C(c2ccncc2)N2CCN(C)CC2)c(NC(=O)c2ccccc2)s1 (stereo not given),16%,-8%,u,1,-35%,40µM*
O=C(CCN1CCCCC1)Nn1c(=S)[nH]c2ccccc2c1=O,16%,14%,u,1,0.71µM*,u
O=C(CSc1oc(-c2cccs2)nc1S(=O)(=O)c1ccc(F)cc1)NCC1CCCO1 (stereo not given),30%,-5%,0%,-18,-30%,45µM*
C#CCSc1nc2sc3c(c2c(=O)n1C)CCC3,u,x,50µM*,u,79µM*,45µM*
COCC(=O)N1CCC2(CC1)CCN(c1ccncc1)CC2,x,x,x,x,x,-5%[12.7 µM]
CC(C)(C)OC(=O)N1CCC(NC(=O)c2nc[nH]c2C(=O)N2CCc3ccccc3C2)CC1,28%,-18%,56µM*,3,-27%,-2%[0.501 µM]
O=C(NNC(=S)NC(=O)c1ccccc1Cl)c1cccc([N+](=O)[O-])c1,-1%,x,3%,-11,-15%,35µM*
COCCNC(=O)CCn1c(=O)[nH]c2cc(OC)c(OC)cc2c1=O,30%,x,3%,x,-1%,-2%[59 µM]
O=C1NC(=O)C(=Cc2ccco2)S1,19%,x,x,-3,-12%,x
O=C(c1ccccc1)[C@@H]1[C@@H](C(=O)c2ccc(F)cc2)[C@@]2(C(=O)Nc3ccccc32)[C@H]2c3ccccc3C=CN12,23%,-8%,-36%,-20,-30%,13µM*
Cn1ncc2c(c(SCc3ccc(Cl)cc3Cl)nn2C)c1=O,u,3%,0%,u,-30%,8.9µM*
Cc1ccc(=O)n(-c2ccccc2)c1,32%,x,x,0,-15%,25%[59 µM]
O=C(Cn1cc(C(=O)C2CC2)c2ccccc21)Nc1ccc(Br)cc1,39%,x,3%,x,-5%,0%[59 µM]
SMILES,HP1b chromo inh,L3MBTL1 block,BAZ2B inh,PI5P4Ka inh,JMJD2A Tudor inh,G9a block
COc1ccc(C)cc1S(=O)(=O)NCC(c1ccc2c(c1)OCO2)N1CCN(C)CC1 (stereo not given),22%,-6%,9%,-3,-4%,11µM*
Cc1cc(C)c(NC(=O)CSc2ncc3c(n2)-c2cc(Cl)ccc2N(C)S3(=O)=O)c(C)c1,36%,x,33%,x,-15%,11%[59 µM]
Cc1c(/C(O)=C2/C(=O)C(=O)N(Cc3cccnc3)C2c2ccccn2)cnn1-c1ccccc1 (stereo not given),7%,-1%,50µM*,2,u,32µM*
Cc1nn2c(=O)cc(COC(=O)c3ccc(NC(=O)c4cccc(Br)c4)cc3)nc2s1,-16%,x,-5%,x,-21%,-28%[59 µM]
CN1c2ccccc2C(C)(C)C12CCCC(=O)N2 (stereo not given),45%,-5%,50µM*,0,u,8.9µM*
COc1cccc(-c2ccc3ncnc(NCc4ccccc4)c3c2)c1,x,x,x,x,x,0%[0.501 µM]
Cc1cc(C(=O)N/N=C/c2cccc([N+](=O)[O-])c2)c(C)n1-c1ccccc1,11%,0%,-1%,-4,-3%,17%[59 µM]
CC(C)c1ccc(NC(=O)c2cnn3c(C(F)F)cc(-c4ccccc4)nc23)cc1,-13%,x,-32%,x,-16%,-21%[59 µM]
CCN(CC)CCC(c1ccc(N(C)C)cc1)c1c(OC)cc(OC)c2c(-c3ccccc3)cc(=O)oc12 (stereo not given),u,x,32µM*,3,22µM*,u
CCOCCCn1c(=S)[nH]c2cc(C(=O)N3CCOCC3)ccc2c1=O,17%,3%,u,x,22µM*,u
N#CC1=C(O)C(c2ccccc2)n2c1nc(=O)c1ccccc12 (stereo not given),30%,-14%,u,u,-20%,25µM*

# From PubChem BioAssay
